{"source": "PubChem BioAssay", "key": {"[1]": {"assay": "inhibitors of TNFa-induced NFkB p65 translocation, primary screen, imaging, HUVEC, MLSMR starter and 10KST1 sets (AID 438;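 active = inhibition above 20% together with a positive visual image hit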;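 note: compound added about 3h40 before a 20 min TNFalpha stimulation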;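 for inhibition: signal is the nuclear over cytoplasmic p65 intensity ratio per well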)", "conditions": "HUVEC TNFa-induced p65 nuclear translocation; cell count: measured here: nuclei count (cytotoxicity indicator), at 2.08 µM; inhibition: at 2 µM, stronger effect = higher value, 0% TNFa-plus-vehicle, 100% no-TNFa wells"}, "[2]": {"assay": "reduction of polyQ htt aggregates in cells – imaging, exon1htt(103Q)mCFP cells, high-content imaging, primary screen (AID 483);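 note: compound exposure lasted 3 days before fixation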;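 for nuclei count: percent of the per-plate median nuclei count of sample wells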", "conditions": "exon1htt(103Q)mCFP cell line, aggregate imaging, at 2 µM; inhibition of aggregation: stronger effect = higher value; nuclei count: measured here: cell count, toxicity"}, "[3]": {"assay": "endothelial E-selectin expression blockers – imaging, HUVEC, immunofluorescence, MLSMR starter and 10KST1 sets, primary screen (AID 487;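 active = visually confirmed hit in the image check and inhibition above 20%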;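 for inhibition: signal is fraction of cell area covered by stained E-selectin grains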;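 for nuclei count: 100% = median nuclei count of all wells on the same plate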)", "conditions": "HUVEC TNFalpha-induced E-selectin immunofluorescence imaging, at 2 µM; inhibition: stronger effect = higher value; nuclei count: measured here: cell number, toxicity"}, "[4]": {"biological_target": "Voltage-gated potassium channel subunit beta-2 (Rattus norvegicus) (UniProt P62483)", "sequence (P62483 whole entry, looked up)": "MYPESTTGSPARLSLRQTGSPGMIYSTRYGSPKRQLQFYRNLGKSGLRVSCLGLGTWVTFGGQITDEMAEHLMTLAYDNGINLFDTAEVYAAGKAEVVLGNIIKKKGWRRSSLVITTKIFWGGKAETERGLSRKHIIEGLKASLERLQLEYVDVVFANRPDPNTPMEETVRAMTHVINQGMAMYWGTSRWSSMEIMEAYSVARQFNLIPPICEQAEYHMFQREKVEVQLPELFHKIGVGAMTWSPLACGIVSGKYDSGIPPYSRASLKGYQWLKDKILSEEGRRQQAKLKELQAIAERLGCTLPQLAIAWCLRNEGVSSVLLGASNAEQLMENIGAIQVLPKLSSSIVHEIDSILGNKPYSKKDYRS", "assay": "inhibitors of rat Kvbeta2 reductase activity – biochemical, NADPH fluorescence, primary screen (AID 622;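 active = fluorescence slope higher than the sample average by over 3 SD, cut at about -0.22 in these data, passing the limit was not always enough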;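 note: slope of raw intensity against log time taken from 70 to 1610 s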)", "conditions": "recombinant KvBeta, 4-cyanobenzaldehyde reduction, at 10 µM, stronger effect = higher value"}, "[5]": {"biological_target": "Voltage-gated potassium channel subunit beta-2 (Rattus norvegicus) (UniProt P62483)", "assay": "enhancers of rat Kvbeta2 NADPH turnover – biochemical, NADPH fluorescence, primary screen (AID 623;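 active = NADPH fluorescence slope more negative than the mean of all samples by about 3 SD, 99.7% confidence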;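 note: fluorescence intensity change per second fitted from 20 to 320 s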)", "conditions": "Recombinant KvBeta, NADPH fluorescence decrease slope, 10 min; at 10 µM; stronger effect = lower value"}, "[6]": {"biological_target": "Alpha-2C adrenergic receptor (Homo sapiens) (UniProt P18825)", "sequence (P18825 whole entry, looked up)": "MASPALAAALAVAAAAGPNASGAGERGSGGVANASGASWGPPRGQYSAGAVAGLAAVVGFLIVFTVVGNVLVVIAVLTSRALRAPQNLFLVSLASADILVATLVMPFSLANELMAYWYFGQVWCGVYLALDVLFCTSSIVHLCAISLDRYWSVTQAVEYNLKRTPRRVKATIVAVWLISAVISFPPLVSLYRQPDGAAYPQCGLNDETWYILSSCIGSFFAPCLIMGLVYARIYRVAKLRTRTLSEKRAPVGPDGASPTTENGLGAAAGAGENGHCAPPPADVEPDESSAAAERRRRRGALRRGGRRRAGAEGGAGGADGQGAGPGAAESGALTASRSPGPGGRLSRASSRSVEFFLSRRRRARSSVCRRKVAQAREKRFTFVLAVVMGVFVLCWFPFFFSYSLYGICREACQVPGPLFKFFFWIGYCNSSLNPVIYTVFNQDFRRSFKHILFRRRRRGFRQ", "assay": "compounds altering alpha2C-coupled GIRK flux – cell-based, HEK293 alpha2C/GIRK1/2, thallium flux, primary screen (AID 624;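 active = fluorescence slope after compound addition differing from the mean of all screened samples at 99.7% confidence, in either direction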;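 note: slope of fluorescence ratio to pre-addition baseline per second over 15 to 24 s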)", "conditions": "thallium flux BTC fluorescence, at 10 µM, actives lie on both sides"}, "[7]": {"assay": "blockers of RIG-like receptor reporter activation – cell-based, Sendai virus stimulus, luciferase, 10K MLSCN set, TLR/RLR signaling modifier project, primary screen (AID 602276;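 active = inhibition at or above 50% at 10 µM; inactive = inhibition below 50%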;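 note: firefly luciferase from ISG56 promoter only with Renilla not read in this screen; 0% = Sendai virus plus DMSO and 100% = medium plus DMSO without virus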)", "conditions": "HEK293 RL24 IRF3 luciferase reporter, at 10 µM, stronger effect = higher value"}, "[8]": {"assay": "TLR3 IRF3 reporter activation blockers – cell-based, poly I:C stimulus, luciferase, 10K MLSCN set, primary screen (AID 602277;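 active = inhibition of the reporter signal at or above 50%; inactive = inhibition below 50%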)", "conditions": "HEK293-TLR3 RL24 IRF3 luciferase reporter, at 10 µM, stronger effect = higher value"}}, "note": "Active and inactive are the calls of the source.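 Rule for the calls, unless noted: active = visual image review flags a hit and inhibition of aggregation exceeds 20%; inconclusive = visual hit but inhibition at or below 20%; inactive = no hit on visual image review.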", "data": [{"smiles": "CC1NC(=O)NC1CCCCCC(=O)NCCc1ccccc1", "note": "(centres undefined)", "values": [{"measurement": "cell count", "setting": "[1]", "result": 391}, {"measurement": "inhibition", "setting": "[1]", "result": "7.3% (inactive)"}, {"measurement": "inhibition of aggregation", "setting": "[2]", "result": "7.5% (inactive)"}, {"measurement": "nuclei count", "setting": "[2]", "result": 110, "unit": "%"}, {"measurement": "inhibition", "setting": "[3]", "result": "-86.2% (inactive)"}, {"measurement": "nuclei count", "setting": "[3]", "result": 113, "unit": "%"}, {"measurement": "fluorescence slope", "setting": "[4]", "result": "-0.441 (inactive)"}, {"measurement": "NADPH fluorescence slope", "setting": "[5]", "result": "-1.4e-05 (inactive)"}, {"measurement": "slope", "setting": "[6]", "result": "0.006 (inactive)"}, {"measurement": "inhibition", "setting": "[7]", "result": "5.75% (inactive)"}, {"measurement": "inhibition", "setting": "[8]", "result": "15.3% (inactive)"}]}, {"smiles": "CCC(C)NC(=O)c1cn(CC)c2ccc(S(=O)(=O)N(C)C)cc2c1=O", "note": "(centres undefined)", "values": [{"measurement": "cell count", "setting": "[1]", "result": 603}, {"measurement": "inhibition", "setting": "[1]", "result": "-11.6% (inactive)"}, {"measurement": "inhibition of aggregation", "setting": "[2]", "result": "-11.6% (inactive)"}, {"measurement": "nuclei count", "setting": "[2]", "result": 111, "unit": "%"}, {"measurement": "inhibition", "setting": "[3]", "result": "-70.7% (inactive)"}, {"measurement": "nuclei count", "setting": "[3]", "result": 125, "unit": "%"}, {"measurement": "fluorescence slope", "setting": "[4]", "result": "-0.376 (inactive)"}, {"measurement": "NADPH fluorescence slope", "setting": "[5]", "result": "1.4e-05 (inactive)"}, {"measurement": "slope", "setting": "[6]", "result": "0.00604 (inactive)"}, {"measurement": "inhibition", "setting": "[7]", "result": "19.1% (inactive)"}, {"measurement": "inhibition", "setting": "[8]", "result": "29.7% (inactive)"}]}, {"smiles": "O=C1OC2(c3ccccc3)C3CCCC2C13", "values": [{"measurement": "cell count", "setting": "[1]", "result": 340}, {"measurement": "inhibition", "setting": "[1]", "result": "-1.1% (inactive)"}, {"measurement": "inhibition of aggregation", "setting": "[2]", "result": "7.7% (inactive)"}, {"measurement": "nuclei count", "setting": "[2]", "result": 94.1, "unit": "%"}, {"measurement": "inhibition", "setting": "[3]", "result": "5.3% (inactive)"}, {"measurement": "nuclei count", "setting": "[3]", "result": 107, "unit": "%"}, {"measurement": "fluorescence slope", "setting": "[4]", "result": "-0.548 (inactive)"}, {"measurement": "NADPH fluorescence slope", "setting": "[5]", "result": "-7.3e-05 (inactive)"}, {"measurement": "slope", "setting": "[6]", "result": "0.00538 (inactive)"}, {"measurement": "inhibition", "setting": "[7]", "result": "16% (inactive)"}, {"measurement": "inhibition", "setting": "[8]", "result": "15.6% (inactive)"}]}, {"smiles": "O=C(c1ccco1)N1CCN(C(=O)C2CC(c3ccc(F)cc3)=NO2)CC1", "note": "(centres undefined)", "values": [{"measurement": "cell count", "setting": "[1]", "result": 448}, {"measurement": "inhibition", "setting": "[1]", "result": "-12.3% (inactive)"}, {"measurement": "inhibition of aggregation", "setting": "[2]", "result": "-13.2% (inactive)"}, {"measurement": "nuclei count", "setting": "[2]", "result": 106, "unit": "%"}, {"measurement": "inhibition", "setting": "[3]", "result": "-12.7% (inactive)"}, {"measurement": "nuclei count", "setting": "[3]", "result": 112, "unit": "%"}, {"measurement": "fluorescence slope", "setting": "[4]", "result": "-0.622 (inactive)"}, {"measurement": "NADPH fluorescence slope", "setting": "[5]", "result": "2.2e-07 (inactive)"}, {"measurement": "slope", "setting": "[6]", "result": "0.00657 (inactive)"}, {"measurement": "inhibition", "setting": "[7]", "result": "7.52% (inactive)"}, {"measurement": "inhibition", "setting": "[8]", "result": "13.1% (inactive)"}]}, {"smiles": "O=C(CSc1nnc(-c2ccncc2)o1)Oc1ccccc1", "values": [{"measurement": "cell count", "setting": "[1]", "result": 662}, {"measurement": "inhibition", "setting": "[1]", "result": "-2.6% (inactive)"}, {"measurement": "inhibition of aggregation", "setting": "[2]", "result": "-12.9% (inactive)"}, {"measurement": "nuclei count", "setting": "[2]", "result": 109, "unit": "%"}, {"measurement": "inhibition", "setting": "[3]", "result": "-84.7% (inactive)"}, {"measurement": "nuclei count", "setting": "[3]", "result": 109, "unit": "%"}, {"measurement": "fluorescence slope", "setting": "[4]", "result": "-0.39 (inactive)"}, {"measurement": "NADPH fluorescence slope", "setting": "[5]", "result": "-5.2e-05 (inactive)"}, {"measurement": "slope", "setting": "[6]", "result": "0.00449 (inactive)"}, {"measurement": "inhibition", "setting": "[7]", "result": "16.3% (inactive)"}, {"measurement": "inhibition", "setting": "[8]", "result": "13.7% (inactive)"}]}, {"smiles": "CCOC(=O)CSc1nnc2n1C(C)(C)Cc1ccccc1-2", "values": [{"measurement": "cell count", "setting": "[1]", "result": 305}, {"measurement": "inhibition", "setting": "[1]", "result": "-0.9% (inactive)"}, {"measurement": "inhibition of aggregation", "setting": "[2]", "result": "0.5% (inactive)"}, {"measurement": "nuclei count", "setting": "[2]", "result": 51.3, "unit": "%"}, {"measurement": "inhibition", "setting": "[3]", "result": "-102% (inactive)"}, {"measurement": "nuclei count", "setting": "[3]", "result": 117, "unit": "%"}, {"measurement": "fluorescence slope", "setting": "[4]", "result": "-0.384 (inactive)"}, {"measurement": "NADPH fluorescence slope", "setting": "[5]", "result": "-8.4e-05 (inactive)"}, {"measurement": "slope", "setting": "[6]", "result": "0.00549 (inactive)"}, {"measurement": "inhibition", "setting": "[7]", "result": "-15.4% (inactive)"}, {"measurement": "inhibition", "setting": "[8]", "result": "-27.1% (inactive)"}]}, {"smiles": "CC(=O)Nc1c(C(=O)C2CC2)oc2ccccc12", "values": [{"measurement": "cell count", "setting": "[1]", "result": 514}, {"measurement": "inhibition", "setting": "[1]", "result": "2.2% (inactive)"}, {"measurement": "inhibition of aggregation", "setting": "[2]", "result": "-10.5% (inactive)"}, {"measurement": "nuclei count", "setting": "[2]", "result": 102, "unit": "%"}, {"measurement": "inhibition", "setting": "[3]", "result": "-8.1% (inactive)"}, {"measurement": "nuclei count", "setting": "[3]", "result": 117, "unit": "%"}, {"measurement": "fluorescence slope", "setting": "[4]", "result": "-0.448 (inactive)"}, {"measurement": "NADPH fluorescence slope", "setting": "[5]", "result": "-2.5e-05 (inactive)"}, {"measurement": "slope", "setting": "[6]", "result": "0.00698 (inactive)"}, {"measurement": "inhibition", "setting": "[7]", "result": "-3.28% (inactive)"}, {"measurement": "inhibition", "setting": "[8]", "result": "2.69% (inactive)"}]}, {"smiles": "CC(=O)Nc1cc2c(nc1C)nc(C)n2Cc1ccc(Br)cc1", "values": [{"measurement": "cell count", "setting": "[1]", "result": 419}, {"measurement": "inhibition", "setting": "[1]", "result": "-1.6% (inactive)"}, {"measurement": "inhibition of aggregation", "setting": "[2]", "result": "7.8% (inactive)"}, {"measurement": "nuclei count", "setting": "[2]", "result": 92, "unit": "%"}, {"measurement": "inhibition", "setting": "[3]", "result": "-83.5% (inactive)"}, {"measurement": "nuclei count", "setting": "[3]", "result": 118, "unit": "%"}, {"measurement": "fluorescence slope", "setting": "[4]", "result": "-0.526 (inactive)"}, {"measurement": "NADPH fluorescence slope", "setting": "[5]", "result": "-0.000178 (inactive)"}, {"measurement": "slope", "setting": "[6]", "result": "0.00402 (inactive)"}, {"measurement": "inhibition", "setting": "[7]", "result": "15% (inactive)"}, {"measurement": "inhibition", "setting": "[8]", "result": "-9.25% (inactive)"}]}, {"smiles": "CCNC(=O)C1CC(=O)N(Cc2ccc3c(c2)OCO3)C(=Nc2ccc(F)cc2)S1", "note": "(centres undefined)", "values": [{"measurement": "cell count", "setting": "[1]", "result": 705}, {"measurement": "inhibition", "setting": "[1]", "result": "-0.8% (inactive)"}, {"measurement": "inhibition of aggregation", "setting": "[2]", "result": "-38.8% (inactive)"}, {"measurement": "nuclei count", "setting": "[2]", "result": 109, "unit": "%"}, {"measurement": "inhibition", "setting": "[3]", "result": "-83.7% (inactive)"}, {"measurement": "nuclei count", "setting": "[3]", "result": 98, "unit": "%"}, {"measurement": "fluorescence slope", "setting": "[4]", "result": "-0.471 (inactive)"}, {"measurement": "NADPH fluorescence slope", "setting": "[5]", "result": "-0.000221 (inactive)"}, {"measurement": "slope", "setting": "[6]", "result": "0.00631 (inactive)"}, {"measurement": "inhibition", "setting": "[7]", "result": "-2.28% (inactive)"}, {"measurement": "inhibition", "setting": "[8]", "result": "16% (inactive)"}]}]}
